Reference: PubChem BioAssay (NCI)
About 79,000 compounds went through this panel and 15% of them were active in at least one assay; those are over-represented in the sample as a whole. Unmarked numbers belong to inactive results. The source made the active and inactive calls. Cut-off read from the data, not from the text of the source: active = growth inhibition above about 70%; inactive = the rest.

Assay: NCI Yeast Anticancer Drug Screen. Data for the sgs1 strain (AID 173);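 note: 0% = growth of vehicle-only control cultures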
Conditions: S. cerevisiae sgs1 mutant, hits give high values
Experimental: Growth inhibition of yeast strains with defined genetic alterations is measured as a screen for potential anti-cancer activity. Selected strains with alterations in DNA damage repair or cell cycle control were exposed to compounds and growth inhibition was measured relative to vehicle treated controls. The strain used in this assay is sgs1

| SMILES | growth inhibition (at 1.2 µM) [%] | growth inhibition (at 3.7 µM) | growth inhibition (at 11.0 µM) | growth inhibition (at 33.0 µM) | growth inhibition (at 100.0 µM) |
| --- | --- | --- | --- | --- | --- |
| COc1ccc(/C=C2\SC(=S)N(C=C3C(=O)NC(=S)NC3=O)C2=O)cc1OC | 11 | 29% | 61% | 94% (active) | 93% (active) |
| CC(C)(C)c1ccc(O)c(C(c2ccc([N+](=O)[O-])cc2)c2cc(C(C)(C)C)ccc2O)c1 | 22 | 13% | 40% | 82% (active) | 93% (active) |
| Cc1cc(N=C2C=CC(=[N+](C)C)C=C2)c(N)cc1N | -27 | -25% | 1% | 33% | 61% |
| O=[N+]([O-])/C(C(Cl)=C(Cl)Cl)=C1/OCCS1 | 42 | 78% (active) | 97% (active) | 99% (active) | 99% (active) |
| Cc1cc(OCc2ccccc2)ccc1[N+](=O)[O-] | 11 | 16% | 6% | 38% | 88% (active) |
| CCCCCCCCN1C(=O)c2ccccc2C1=O | -3 | -1% | 0% | 4% | 13% |
| CCCCCC(=O)c1ccc(O)cc1O | -19 | -2% | -6% | 90% (active) | 98% (active) |
| O=S1(=O)c2ccccc2N=C(c2ccccc2Cl)CC1c1ccc(F)cc1 (stereo not given) | -7 | 8% | -15% | 17% | 33% |
